Assay results: ChEMBL document CHEMBL4513146, “CO-ADD screening of Karazin Kharkiv National University (Ukraine) compounds”
Entries with a potency or affinity are not part of this list.

Key:
[1] = system: Klebsiella pneumoniae; details: Concentration 32 ug.mL-1;; ASSAY_TEST Inhibition of Bacterial Growth; detection method Absorption (OD600); MEDIA CAMHB; plate type 384well; NBS; CORNING #3640; time 18 hr
[2] = system: Candida albicans; details: Concentration 32 ug.mL-1; ASSAY_TEST Inhibition of Fungal Growth; detection method Absorption (OD530)
[3] = system: Cryptococcus neoformans; details: Concentration 32 ug.mL-1; ASSAY_TEST Inhibition of Fungal Growth; detection method Resazurin; Absorption (OD600-OD570); plate type 384well; NBS; CORNING #3640

SMILES | Inhibition [1] [%] | Inhibition [2] [%] | Inhibition [3] [%]
Cc1cccc(-c2nc(CSc3nc4ccccc4n4c(C)nnc34)c(C)o2)c1 | 10.71 | 3.22 | -23.71
Cc1cc2nn(CC(=O)NC3CCCCC3)c(=O)n2c(Nc2ccc(F)c(C)c2)n1 | 19.39 | 3.39 | -7.59
COc1ccc(N(Cc2cccc(Cl)c2)S(=O)(=O)c2ccc3nnc(C)n3c2)cc1 | 12.69 | 5 | -5.62
CC(C)c1nnc2c(SCC(=O)Nc3ccccc3C(F)(F)F)nc3ccccc3n12 | 13.6 | 0.36 | -15.63
COc1cccc(Sc2nc3ccccc3n3c(=O)n(CC(=O)Nc4ccccc4)nc23)c1 | 3.34 | 1.24 | -26.53
COc1ccc(NC(=O)Cn2nc3c(SC4CCCCC4)nccn3c2=O)cc1OC | 12.09 | -2.05 | -22.51
CCCc1nnc2c(=O)n(CC(=O)Nc3ccc(C(C)=O)cc3)c3ccccc3n12 | 3.81 | -1.78 | -9.17
Cc1nnc2c(S(=O)(=O)N(Cc3cccc(Cl)c3)c3ccc(F)c(F)c3)cccn12 | 3.16 | 2.06 | -7.4
Cc1cc(C)c(NC(=O)CSc2nnc3c4cc(-c5ccccc5)nn4ccn23)c(C)c1 | 10.34 | 10.47 | -13.87
O=c1n(Cc2ccc3c(c2)OCO3)nc2ccc(-c3ccccc3)nn12 | 13.28 | 2.43 | -7.16
Cc1ccccc1Cn1nc2c(=O)n(-c3cccc(Cl)c3C)ccn2c1=O | 2.06 | 0.54 | -12.78
CC(C)c1nnc2c(=O)n(CC(=O)Nc3ccc(F)cc3)c3ccccc3n12 | 21.13 | 1.82 | -21.16
COc1ccc(CN(c2ccc(C(C)C)cc2)S(=O)(=O)c2cccn3cnnc23)cc1 | 7.8 | 1.9 | -7.62
COc1ccc(NC(=O)c2ccc3nn(CC(=O)Nc4ccc(C(F)(F)F)cc4)c(=O)n3c2)cc1 | -7.6 | 4.22 | -2.75
Cc1ccc(NC(=O)CSc2nnc3ccc(C(=O)Nc4cccc(F)c4)cn23)c(C)c1 | 2.38 | 9.81 | -2.98
Cc1ccc(Sc2ccc3nn(CC(=O)Nc4cccc(Cl)c4)c(=O)n3n2)cc1 | -1.6 | 23.7 | -8.64
Cc1cccc(Cn2nc3c(=O)n(-c4cccc(Cl)c4C)ccn3c2=O)c1 | -2.16 | 8.37 | -8.02
CC1CCN(C(=O)Cn2nc3n(Cc4ccco4)c(=O)c4sccc4n3c2=O)CC1 | 6.19 | 0.21 | -13.38
O=C(Cn1nc2nc(Nc3ccc(F)cc3)ccn2c1=O)Nc1ccc(F)cc1 | 8.54 | 3.4 | -2.56
Cc1ccc(NC(=O)Cn2nc3ccc(SC4CCCCC4)nn3c2=O)cc1C | -2.51 | 4.67 | -21.19
O=C(Cn1nc2c(SC3CCCCC3)nccn2c1=O)Nc1ccc(F)cc1 | 10.22 | 0.1 | -30.85
O=C(CSc1nnc2c(=O)n(-c3ccc(Br)cc3)ccn12)Nc1cccc(F)c1 | 8.72 | 6.18 | -18.67
CCC(C)NC(=O)CCn1c(=O)c2ccccc2n2c(=O)n(CC(=O)NCc3cccs3)nc12 (stereo not given) | 12.47 | 0.11 | -24.13
Cc1ccc(Sc2nccn3c(=O)n(CC(=O)Nc4ccc(C)cc4Br)nc23)c(C)c1 | 10.73 | 2.86 | -20.37
CCOc1ccc(-n2ccn3c(=O)n(CC(=O)Nc4ccc(Br)cc4)nc3c2=O)cc1 | 8.93 | 2.12 | -3.26
COc1cccc(CN(c2ccc(F)c(F)c2)S(=O)(=O)c2cccn3c(C)nnc23)c1 | 13.94 | -0.28 | -8.71
CCOc1ccc(NC(=O)Cn2nc3ccc(-c4ccccc4)nn3c2=O)cc1 | 6.87 | 4.93 | -6.8
O=C(Cn1nc2ccc(-c3ccc(Cl)cc3)nn2c1=O)N1CCN(c2ccccc2F)CC1 | 1.3 | 2.81 | -11.05
O=C(CCc1nnc2c3cc(-c4ccc(Cl)cc4)nn3ccn12)N1CCN(c2ccccn2)CC1 | 12.64 | -0.78 | -16.65
CCOc1ccc(-n2ccn3c(SCc4cccc(C(F)(F)F)c4)nnc3c2=O)cc1 | 0.24 | 0.48 | -7.62
